Laboratory results from publication PMC5540273 (PLoS ONE, 2017).

Legend:
Conditions in all cases: concentration: 1 μM, replicates: in singlicate; n = 1
MAST1 = test system: MAST1
MEK1 = test system: T1, MEK1
T1 construct: gene MAP2K1

MEK2 = test system: T2, MEK2
T2 construct: gene MAP2K2

MEK3 = test system: T3, MEK3
T3 construct: gene MAP2K3

MEK4 = test system: T4, MEK4
T4 construct: gene MAP2K4

MEK5 = test system: T5, MEK5
T5 construct: gene MAP2K5

MEK6 = test system: T6, MEK6
T6 construct: gene MAP2K6

MELK = test system: MELK
MERTK = test system: MERTK
MET = test system: MET
MINK = test system: T7, MINK
T7 construct: gene MINK1

MKK7 = test system: MKK7
MKNK1 = test system: MKNK1
MKNK2 = test system: MKNK2
MLCK = test system: T8, MLCK
T8 construct: gene MYLK3

MLK1 = test system: T9, MLK1
T9 construct: gene MAP3K9

MLK2 = test system: MLK2
MLK3 = test system: MLK3
MRCKA = test system: MRCKA
MRCKB = test system: T10, MRCKB
T10 construct: gene CDC42BPB
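Note: KINOMEscan kinase panel screen.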

Row | SMILES | %Inh (MAST1) | %Inh (MEK1) | %Inh (MEK2) | %Inh (MEK3) | %Inh (MEK4) | %Inh (MEK5) | %Inh (MEK6) | %Inh (MELK) | %Inh (MERTK) | %Inh (MET) | %Inh (MINK) | %Inh (MKK7) | %Inh (MKNK1) | %Inh (MKNK2) | %Inh (MLCK) | %Inh (MLK1) | %Inh (MLK2) | %Inh (MLK3) | %Inh (MRCKA) | %Inh (MRCKB)
1 | CC(=O)c1c(C)c2cnc(Nc3ccc(N4CCNCC4)cn3)nc2n(C2CCCC2)c1=O | 0% | 0% | 0% | 0% | 0% | 1% | 0% | 5% | 0% | 0% | 0% | 0% | 0% | 0% | 8% | 0% | 0% | 0% | 0% | 35%
2 | CNc1nc(-c2ccc3c(N)n[nH]c3c2)cc(N2C[C@@H](C(=O)NC3CCCCC3)OC[C@H]2C)n1 [GSK2375584] | 0% | 8% | 11% | 0% | 11% | 14% | 0% | 57% | 2% | 0% | 11% | 0% | 10% | 0% | 0% | 0% | 23% | 20% | 4% | 0%
3 | Cc1ccc(NC(=O)Nc2ccc(Cl)cc2)cc1-c1ccc(C(=O)Nc2ccncc2)cc1 [GSK1398472] | 0% | 0% | 0% | 0% | 26% | 11% | 0% | 0% | 0% | 0% | 11% | 21% | 10% | 7% | 0% | 0% | 0% | 15% | 16% | 0%
4 | FC(F)(F)c1ccccc1-c1cc(-c2c[nH]nc2-c2ccccn2)ccn1 [GW679396] | 4% | 0% | 0% | 0% | 16% | 0% | 0% | 0% | 26% | 0% | 11% | 0% | 5% | 0% | 4% | 0% | 0% | 1% | 0% | 0%
5 | CS(=O)(=O)Cc1ccc(Nc2nccc(-c3c(-c4cccc(NC(=O)C5CCCCC5)c4)nn4ncccc34)n2)cc1 [GSK350559] | 39% | 32% | 19% | 42% | 16% | 98.3% | 0% | 0% | 12% | 10% | 0% | 21% | 25% | 13% | 3% | 2% | 7% | 13% | 0% | 0%
6 | COc1ccc(-c2coc3ccc(-c4nnc(C)o4)cc23)cc1 | 0% | 0% | 4% | 0% | 1% | 0% | 0% | 0% | 8% | 0% | 0% | 0% | 0% | 0% | 0% | 0% | 5% | 1% | 0% | 0%
7 | CC(C)c1ccc(O)cc1Nc1ccnc2ccc(C(F)(F)F)cc12 [GW482059] | 0% | 0% | 0% | 0% | 22% | 1% | 0% | 5% | 13% | 0% | 0% | 0% | 2% | 10% | 0% | 0% | 5% | 13% | 0% | 0%
8 | CC(C)c1cc(-c2ccc3c(N)n[nH]c3c2)nc(N)n1 [GSK2250882] | 0% | 0% | 0% | 0% | 8% | 29% | 5% | 15% | 21% | 0% | 21% | 0% | 36% | 82% | 16% | 0% | 0% | 18% | 12% | 0%
9 | O=C(Nc1n[nH]c2nc(-c3cccs3)c(Br)cc12)C1CCCC1 [SB-743341] | 12% | 15% | 14% | 18% | 23% | 31% | 0% | 0% | 0% | 0% | 8% | 12% | 23% | 67% | 86% | 0% | 38% | 19% | 0% | 0%
10 | CNC(=O)c1ccc(C)c(-n2c(C)cc(OCc3ccc(F)cc3F)c(Br)c2=O)c1 | 0% | 0% | 0% | 0% | 0% | 0% | 0% | 14% | 0% | 0% | 0% | 0% | 0% | 100% | 0% | 0% | 0% | 19% | 0% | 8%
11 | CNc1cc(-c2ccc3c(N)n[nH]c3c2)nc(N)n1 [GSK2224810] | 18% | 2% | 0% | 0% | 18% | 37% | 14% | 48% | 31% | 0% | 29% | 0% | 4% | 31% | 73% | 7% | 0% | 2% | 6% | 8%
12 | Cc1ccc(NC(=O)c2ccc(Cl)cc2)cc1-c1ccc(C(=O)Nc2ccncc2)cc1 [GSK1398467] | 0% | 0% | 0% | 0% | 3% | 0% | 0% | 0% | 18% | 0% | 0% | 0% | 0% | 12% | 0% | 0% | 9% | 15% | 9% | 3%
13 | COc1ccc(CSc2nnc(-c3ccc4nccn4c3)o2)cc1C(F)(F)F | 0% | 13% | 21% | 43% | 51% | 0% | 0% | 16% | 5% | 2% | 12% | 0% | 0% | 0% | 2% | 0% | 4% | 3% | 3% | 20%
14 | COC(=O)c1cccc(NC(=O)NC2CCN(c3ccnc(Nc4ccc(OC)cc4)n3)C2)c1 (stereo not drawn) [GSK1379746] | 13% | 0% | 0% | 0% | 34% | 33% | 0% | 0% | 22% | 0% | 0% | 7% | 3% | 2% | 4% | 0% | 0% | 0% | 24% | 0%
15 | Cn1cnc2c(N)ncnc21 [SKF-97623] | 44% | 0% | 0% | 13% | 0% | 23% | 0% | 0% | 16% | 2% | 0% | 0% | 38% | 0% | 0% | 0% | 0% | 0% | 12% | 0%
16 | Fc1ccc(-c2nc[nH]c2-c2ccncc2)cc1 [SB-217360] | 0% | 36% | 58% | 32% | 6% | 66% | 0% | 0% | 19% | 0% | 58% | 9% | 0% | 0% | 0% | 0% | 30% | 1% | 37% | 27%
17 | Fc1ccc(-c2nc3n(c2-c2ccncc2)CCS3)cc1 [GI98581] | 0% | 0% | 0% | 0% | 12% | 14% | 0% | 5% | 12% | 0% | 45% | 0% | 0% | 2% | 15% | 3% | 19% | 21% | 2% | 25%
18 | CCn1c(-c2ccccc2)nc2cnccc21 [SB-733416] | 0% | 0% | 0% | 0% | 25% | 37% | 0% | 0% | 24% | 0% | 0% | 16% | 25% | 28% | 0% | 0% | 3% | 7% | 0% | 14%
19 | Cc1c(Cn2c(C)c(C)n3c(=O)cc(N4CCOCC4)nc23)cccc1C(F)(F)F [GSK2328680] | 0% | 0% | 0% | 0% | 0% | 0% | 0% | 1% | 0% | 0% | 0% | 0% | 0% | 0% | 0% | 0% | 0% | 8% | 0% | 6%
20 | O=C1NC(=O)C(c2ccc(Cl)cc2)=C1Nc1ccc(O)cc1 [SB-340867] | 24% | 0% | 0% | 9% | 0% | 8% | 0% | 1% | 0% | 0% | 11% | 0% | 0% | 0% | 0% | 0% | 0% | 4% | 8% | 0%
21 | COc1ccc(Nc2nccc(N3CCC(NC(=O)C(C)c4ccc(Cl)cc4)C3)n2)cc1 (stereo not drawn) [GSK1379735] | 0% | 0% | 0% | 0% | 20% | 13% | 0% | 7% | 33% | 0% | 1% | 10% | 12% | 2% | 14% | 0% | 43% | 21% | 15% | 2%
